Several values for one entry are separate records, joined by “and”; a condition that tells them apart may be missing. Identical values can stand only once. Among all 290,000 compounds or so, about 27,000 (9.3%) were called active. The sample holds actives, similar compounds and a random draw of the others, so the mix is not that of the screen. Values without a mark were called inactive. Rule as the data show it: active = inhibition mostly above about 28% (no sharp cut-off); inactive = mostly below about 43%.

The experiment in a line: A qHTS for Small Molecule Inhibitors of Shiga Toxin. As to inhibition: 0% is about no effect. As to conditions: Vero cells, Shiga toxin protein synthesis inhibition reporter; at 38.7 µM, stronger effect = higher value. A general note: Quantitative high-throughput screening tests each substance at several concentrations.
For `CC(C)(C)c1ccc(C(=O)N2CCN(CCNC(=O)C(=O)Nc3ccc(F)cc3)CC2)cc1`, the inhibition is -6.99%.

On to `CN1/C(=C\C(=O)c2cccnc2Cl)C(C)(C)c2ccccc21`, for which the inhibition is -10.8% (active).

Turning to `O=C(OCc1ccc([N+](=O)[O-])cc1)c1ccccn1`, the inhibition was 1.67%. The result for `CCOc1ccc(-n2c(SCC(=O)OC)nc3sc4c(c3c2=O)CCN(C)C4)cc1` reads 11.7%; that for `CCN(CC)c1ccc(/C=N/Nc2nc(C)cc(C)n2)c(O)c1`, 28.1% (active).

For `Cc1ccc2c(C)c(C(=O)N(C)Cc3ccncn3)oc2c1C`, the inhibition is 4.22%.

Turning to `COc1cccc(CC(=O)Nc2ccc(-c3csc(C)n3)cc2)c1`, the inhibition is 28.8% (active). The result for `COC(=O)c1ccccc1NC(=S)NC(=O)c1ccccc1F` reads -1.7%.

With `O=C(c1cc2ccccc2s1)N1CCN(c2ccccn2)CC1`, the inhibition was 9.52%. As for `O=C(Cc1c(F)cccc1Cl)Nc1ccc(-n2cnnn2)cc1`, the inhibition was 12.8%. Turning to `COc1ccc(C(=O)NCCn2nc(C)cc2C)cc1OC1CCN(C(C)=O)CC1`, the inhibition is -11.5%.

In the case of `CC(C)Cc1nnc(NC(=O)CCc2ccccc2)s1`, the inhibition is 7.6%. As for `O=C(NNC(=O)c1cc2c(s1)CCCC2)c1ccccc1`, the figure is 110% (active); as for `CCc1ccc(CNC(=O)CCc2nc(-c3cccs3)no2)cc1`, -8.04%.

In the case of `O=C(CN1C(=O)c2cccnc2Oc2ccc(Cl)cc21)Nc1ccc(F)cc1`, the inhibition was -1.35%.

As for `O=C(Nc1sc2c(c1C(=O)O)CCC2)c1ccccc1F`, the inhibition is 15%. Consider `CCc1cc2c(NC(Cc3ccccc3)C(=O)O)ncnc2s1` (stereo unspecified), for which the inhibition is -7.1%. As for `O=C(NCc1ccccn1)c1cc2ccccc2oc1=O`, the figure is 72.4% (active).

In the case of `O=C(Nc1ccccc1)c1ccccc1NC(=O)C(F)(F)F`, the inhibition was 52.8%. Turning to `COc1ccc(CCNC(=O)c2cc(-c3ccc4c(c3)OCO4)on2)cc1OC`, the inhibition was -10.3%. The result for `Cc1cccc(CC(=O)N2CCN=C2SCc2ccc([N+](=O)[O-])cc2)c1` reads 2.92%. As for `CCOC(=O)c1c(C)[nH]c(C)c1S(=O)(=O)NCCCc1ccco1`, the figure is -3.37%. The result for `CCOC(=O)c1ccc(NC(=O)Cn2nnc(-c3ccc(C)cc3)n2)cc1` reads -5.77%. Consider `COc1ccccc1NC(=O)c1cc(N2C(=O)C3C4CCC(C4)C3C2=O)ccc1Cl` (stereo unspecified), for which the inhibition was -3.33%. In the case of `O=C(NCc1ccco1)c1nn2cccnc2c1Cl`, the inhibition is 18.5%. The result for `COC(=O)c1ccccc1NC(=O)CSc1n[nH]c(-c2ccncc2)n1` reads 4.61%. As for `C/C(CC(=O)NCc1ccc(Cl)cc1)=N\NC(=O)COc1ccc(C)cc1Br`, the figure is 2.05%. The result for `Cc1ccc2nc(N3C(=O)C(O)=C(C(=O)c4ccco4)C3c3cccc(O)c3)sc2c1` (stereo unspecified) reads 71.4% (active); that for `O=C(COc1ccc(Cl)cc1)NCCS(=O)(=O)N1CCN(c2ccc(F)cc2)CC1`, 29%; that for `Cc1nonc1C1CCCN1C(=O)c1cc(COc2cccc(C(F)(F)F)c2)on1` (stereo unspecified), 23.7%. Regarding `CCCCCOC(=O)NCCOC(=O)Nc1ccc(C(=O)OCC)cc1`, the inhibition is -13.5%. For `C[C@H](NC(=O)C1CC(=O)N(c2ccc3c(c2)OCO3)C1)C(=O)NCc1ccco1` (stereo partly specified), the inhibition is -4.62%. The result for `Cc1ccc(OCC(=O)Nc2ccc(-c3nc4ncccc4o3)cc2)cc1` reads 2.45%; that for `C=CCN(CC=C)C(=O)COC(=O)c1n[nH]c2ccccc12`, 10.1%.

As to `Cc1ccnc(NC(=O)CCC(=O)N(CC(=O)NCc2ccccc2)Cc2ccco2)c1`, the inhibition was -4.34%.

As for `O=C1C2C3C=CC(C4CC34)C2C(=O)N1/N=C/c1ccc(-c2ccccc2[N+](=O)[O-])o1` (stereo unspecified), the inhibition is 61.9%. The result for `CCC1=Nc2cc(C(=O)NCCN3CCCC3)ccc2Sc2ccc(C)cc21` reads -6.55%. For `COc1ccccc1S(=O)(=O)c1c(C)cc(C)[nH]c1=O`, the inhibition was -2.84%. The result for `Cc1nn(C)cc1S(=O)(=O)N1CCN(c2ccc(F)cc2)CC1` reads -28%; that for `Brc1ccc(C2=NCCC(c3ccccc3)O2)cc1` (stereo unspecified), “inactive”. As for `c1ccc(-c2noc(-c3cccs3)n2)nc1`, the figure is 15%; as for `N#Cc1ccc(C2N=C(c3ccccc3)NO2)cc1` (stereo unspecified), 89.5% (active); as for `O=C(Nc1ccc([N+](=O)[O-])cc1)C1(c2ccccc2)CCOCC1`, -4.2%. The result for `CCCc1cc(=O)n2[nH]c(C)c(-c3ccc(Cl)cc3)c2n1` reads -5.47%; that for `CN(Cc1ccccc1)c1nc2c(c(=O)[nH]c(=O)n2C)n1CCSc1nc2ccccc2[nH]1`, -8.47%.

On to `COc1ccc(N=C(C)c2sc3ccccc3c2O)cc1`, for which the inhibition is 122% (active). With `O=C(Nc1ccc(F)cc1)c1cc2c(s1)CCCC2`, the inhibition was 127% (active). As for `COc1ccc(C(=O)Nc2ccc3c(c2)OCO3)cc1OC`, the figure is 99% (active); as for `C=CCCN(C(Cc1ccccc1)C(=O)OC)S(=O)(=O)c1cc(Br)ccc1Br` (stereo unspecified), 2.22%; as for `Cc1cc(C)c(C#N)c(SCc2ccc3c(c2)OCO3)n1`, 26.6%. With `Oc1ccc2ccccc2c1N=Nc1nccs1`, the inhibition is 13.9%. As for `O=CN1CCN(C(=O)c2ccc(Br)o2)CC1`, the figure is 17.4%; as for `Cc1ccnc(N2C(=O)c3ccccc3C2Nc2ccc3c(c2)OCCO3)c1` (stereo unspecified), 162% (active). The result for `CN1CCNC(=O)C1CC(=O)NCCC1=CCCCC1` (stereo unspecified) reads -5.56%; that for `COc1ccc(CNC(=O)C2CCN(C(=O)c3ccco3)CC2)cc1`, -12.4%. The result for `CC(C)C[C@H](NC(=O)C1CCC(CNC(=O)[C@@H]2CCCN2C(=O)OC(C)(C)C)CC1)C(=O)O` (stereo partly specified) reads -6.01%. As for `O=C(Cn1cc(C(=O)C2CC2)c2ccccc21)Nc1ccccc1Cl`, the inhibition is -2.68%. As for `CC(CO)NCC12CC3CC(CC(C3)C1)C2` (stereo unspecified), the figure is 2.32%; as for `CCOc1ccc(NC(=O)c2nc(SCC)ncc2Cl)cc1`, -3.26%. The result for `COc1ccccc1NC(=O)CCC(=O)N1CC(C)Oc2ccc(C)cc21` (stereo unspecified) reads -1.25%. The result for `O=C(CNC(=O)[C@@H]1Cc2ccccc2CN1)NC1CCCCC1` reads -13.1%. As to `COc1cc(Br)c(-c2sc(Nc3ccccc3)n[n+]2-c2ccccc2)cc1OC`, the inhibition was -9.06%. Consider `COc1ccccc1C(=O)Nn1cnnc1`, for which the inhibition was -6.2%.

For the compound `Cc1cccc(-n2c(O)c(C=NC34CN5CN(CN(C5)C3)C4)c(=O)[nH]c2=O)c1`, the inhibition was 19.9%. The result for `Cc1ccc(CN(CC(=O)NCC2CCCO2)S(=O)(=O)c2ccc(C)cc2)cc1` (stereo unspecified) reads -7.48%.

For `O=C(NC(Cc1c[nH]c2ccccc12)C(=O)N/N=C/c1ccc(Br)cc1)c1cccs1` (stereo unspecified), the inhibition was -8.84%. For `Cc1cccc(S(=O)(=O)CC(=O)Nc2nc(-c3ccccc3)cs2)c1`, the inhibition was -3.62%. As for `N#CC1=C(N)Oc2c(sc3ccccc23)C1c1ccco1` (stereo unspecified), the figure is 139% (active). As for `CCOC(=O)c1c(-c2ccccc2)csc1NC(=S)NC(=O)c1ccccc1`, the figure is -2.96%; as for `O=C(O)c1cc([N+](=O)[O-])c(Nc2cccc3ccccc23)c([N+](=O)[O-])c1`, 1.25%; as for `Cn1c(COc2ccc(Cl)cc2)nc2ccccc2c1=O`, 46% (active). As for `O=C(Nc1nnc(-c2ccccc2)o1)c1cc(-c2cccs2)nc2ccccc12`, the figure is -9.05%; as for `O=C(NC1Cc2ccccc2C1)c1cc(COc2cccc(C(F)(F)F)c2)on1`, -0.154%. Take `COc1ccc(C(=O)NCCNc2ccc([N+](=O)[O-])cn2)cc1`: the inhibition was -3.6%. Consider `CC(C)c1cc(C(=O)N/N=C/C(Br)=C/c2ccccc2)n[nH]1`, for which the inhibition was 47.5% (active). As for `O=C(NCCCn1ccnc1)c1cc(-c2ccccc2)on1`, the inhibition is 146% (active). The result for `O=C(CSc1ccc(-c2ccco2)nn1)Nc1cccc(F)c1` reads 38.8%; that for `O=C(O)C1CC=CCC1C(=O)NCCc1ccccc1` (stereo unspecified), 5.17%.

In the case of `COC(=O)c1ccccc1N=Nc1c(C)[nH][nH]c1=O`, the inhibition is 1.81%. The result for `O=C1c2ccccc2C(=O)N1CCCc1nc(-c2ccccc2)no1` reads 8.99%; that for `COC(=O)c1cn(CC(=O)NCc2cccs2)c2ccccc12`, 64.8% (active).

In the case of `COc1ccc(S(=O)(=O)N2CCSCC2)cc1`, the inhibition was -9.94%. As for `CC(C)C[C@H](NC(=O)N1CC(=O)Nc2ccccc21)C(=O)N[C@H](Cc1ccccc1)C(=O)O`, the figure is -3.7%. As for `Cc1nc2ccc(S(=O)(=O)N(C)CC(=O)NC(C)c3ccccc3)cc2s1` (stereo unspecified), the figure is -9.9%; as for `CCOC(=O)/C(C#N)=C\c1c(C)cc(C)c(COC(C)=O)c1C`, 30.8% (active); as for `Cc1cc(C)cc(C(=O)NC(CC(N)=O)c2ccc(N3CCC(N4CCCCC4)CC3)c([N+](=O)[O-])c2)c1` (stereo unspecified), -3.41%.

For the compound `Cc1ccc(C(=O)NCCc2nnc(SCC(=O)Nc3cccc(C(=O)O)c3)n2C)cc1`, the inhibition is -4.17%. Turning to `COc1c(O)cc2oc(-c3ccc(O)c(O)c3)cc(=O)c2c1O`, the inhibition was 69.1% (active) and 69% (active). As for `CN(C)c1nnnn1-c1ccc(Cl)cc1`, the figure is 32.8%; as for `CCCCn1c(=O)c(C(C)=O)c(O)c2ccccc21`, -12.1%; as for `CC(C)(C)N(Cc1ccccc1)C(=O)c1ccncc1`, -5.35%.

One may read the inhibition as the drop in the measured response relative to a control, in per cent.

The record behind these values is PubChem BioAssay AID2315 (National Center for Advancing Translational Sciences (NCATS), 2010).
